Consider 114 compounds from ChEMBL document CHEMBL4513216, “Probing the Open Global Health Chemical Diversity Library for Multistage-Active Starting Points for Next-Generation Antimalarials” (ACS Infect Dis, 2020).

Among all 69,000 compounds or so, about 8,600 (12%) showed an effect of 50% or more. This excerpt belongs to a sample that is enriched for strong results.

This assay concerns Plasmodium berghei. The assay is described as follows: Screen against P. berghei liver stage (PbLuc), transformed with Luciferase, at 10uM. In kind it is functional, HepG2. As to conditions: tested at 10 uM.
With `CC(C)n1cnc2c1C(C(=O)NCCO)N(Cc1ccccc1)CC2` (centres undefined), the INHIBITION was -18.4%. Next, `CCc1n[nH]c(C2CN(C(=O)CCOCC(F)(F)F)CCO2)n1` (centres undefined): 1.45%. With `CCCC(O)CN1CCC(=O)N(CCOC)Cc2cc3c(cc21)OCO3` (centres undefined), the INHIBITION is recorded as 22.2%. For `O=C(Nc1cccnc1-n1cc(Cl)cn1)C1CCCCC1`, the INHIBITION worked out at 52.6%. Next, `CC(Cc1cncs1)Nc1ncnc2cccc(F)c12` (centres undefined): 66.9%.

With `N#Cc1ccc(N2CCCC3(CCN(c4cncnc4)C3=O)C2)nc1` (centres undefined), the INHIBITION was found to be 65.7%. In the case of `CCOC(=O)CN1CCC(NC(=O)OC(C)(C)C)CC1` it was 32.3%; in that of `c1ccc(-c2ncc3c(n2)C2(CCN(c4ncccn4)C2)COC3)cc1` (centres undefined), -39.1%.

Regarding `CCc1noc(C2CCCCN2C(=O)c2ccc(C)o2)n1` (centres undefined), the INHIBITION is given as 45.8%. Next, `Cc1csc(N2CCN(CC(=O)Nc3cccnc3)CC2C)n1` (centres undefined): 11.9%; `CN(C)c1ncc(-c2cncnc2)c(C2CNCCO2)n1` (centres undefined): 20.6%; `CC(=O)N1C[C@@H](c2ccsc2)[C@@H]2CN(Cc3ccccc3Cl)CC[C@@H]21`: 73.8%. `CCCc1nnc(N(C)CC2CCN(CC(C)C)C2)o1` (centres undefined): the INHIBITION turned out to be -62.4%. Consider `Cc1cccc(-c2nccnc2C2CCCN(C)C2)c1` (centres undefined), for which the INHIBITION was determined as 16.105%. Next, `CNC(=O)[C@H]1CO[C@H]2CCN(Cc3ccc4ccccc4n3)C[C@H]2C1`: 50%. In the case of `CCc1cc(=O)n(CC(=O)N2CCC(C)CC2)c(-c2cccc(F)c2)n1` it was 17.6%; in that of `CC(C)c1nc(C2CCCN(C(=O)c3nccn4ccnc34)C2)no1` (centres undefined), 9.64%; in that of `Cc1c(C(=O)NC(C)C(C)C)nnn1-c1cccc2c1CCN(C)C2` (centres undefined), 11.8%.

For `O=C1NC2(CCN(CCc3ccccc3)CC2)CC1c1ccccc1` (centres undefined), the INHIBITION is reported as 52.6%. Next, `CC(C)(CO)Nc1cc(-c2ccncc2)ncn1`: 44.1%. Next, `CN(C)c1ncccc1CNc1snc(Cl)c1C#N`: 49.1%. Next, `Cc1nnc2n1CCN(Cc1nc(-c3ccoc3)no1)C2`: -16.75%; `COc1ncc(NCc2ccsc2)cc1C(N)=O`: 32.2%. `CC(C)c1nc(CN2CCCCC2)cs1`: the INHIBITION came to 47.9%. In the case of `CC[C@@H]1N(CC2CCOCC2)CCC[C@]12CCC(=O)N2`, the INHIBITION is on record as 49.7%. In the case of `Cc1cnn(C2CCCN(C(=O)c3ccc(N4CCCC4)nc3)C2)c1` (centres undefined) it was 19.6%; in that of `CCOc1cc(C(=O)N(C)C)ccc1NC(=O)c1ccsc1`, -23%.

Regarding `COc1cn(CC(=O)N2CCN(c3ccc(Cl)cc3)CC2)c(C)cc1=O`, the INHIBITION is reported as 28.3%. Next, `COc1ccc(CC(=O)N2CC[C@@H]3NC(=O)CC[C@@H]32)cc1`: -6.46%. In the case of `Cc1noc(C2CN(S(C)(=O)=O)Cc3ccnn3C2)n1` (centres undefined) it was 50.7%; in that of `Cc1n[nH]c2c1C(c1ccc(Cl)cc1)SCC(=O)N2` (centres undefined), 46.7%; in that of `Cc1ccc(O)c(CN2CCCCC2CCN2CCOCC2)c1` (centres undefined), 30.3%.

`O=C(NC1CC1)N1CC[C@H]2[C@H]1CCN2c1ncccn1`: the INHIBITION is on record as -4.82%. In the case of `Cc1cc(N2CCN(Cc3nccn3C)CC2)cc(C)n1` it was 4.92%; in that of `COC(=O)C(NC(=O)CCOC(C)C)c1cc(F)ccc1F` (centres undefined), -19.9%; in that of `CC(=O)Nc1nc(CN2CCOC(Cn3nc(C)cc3C)C2)cs1` (centres undefined), 15.6%. Take `c1ccc(N2CCCC2)c(NCc2ccncc2)c1`: the INHIBITION amounted to 75.7%.

For `C[C@H]1C(=O)NC[C@H]2CN(CCc3ccccc3)C[C@H]21`, the INHIBITION stood at -23.3%. In the case of `O=c1c(NCc2ccncc2)c(NCC(O)CN2CCOCC2)c1=O` (centres undefined) it was 50.8%; in that of `O=C(CCn1cccn1)N1CC[C@@H](c2ccc3ccccc3c2)[C@H](O)C1`, -28.9%.

For `c1ccc(CCN2CCOC(CNc3cccnn3)C2)nc1` (centres undefined), the INHIBITION turned out to be -71.2%.

Regarding `CNC(=O)CCOC(=O)c1cccc(-n2cccn2)c1`, the INHIBITION is 77.7%. In the case of `Cn1cc(CN2CCCC(n3c(=O)oc4ccccc43)C2)cn1` (centres undefined) it was 2.14%.

Turning to `CN(C)[C@H]1CCCCN(C(=O)COCc2nc3cc(F)ccc3[nH]2)C1`, the INHIBITION is listed as 51.3%. Next, `Cc1ccc(C)c(-n2cc(CN3CCOCC3)c(-c3ccccc3)n2)c1`: 33.4%; `CC(C)c1cc(N2CCSCC2)n2nccc2n1`: -6.03%; `CCc1cnc(C)nc1N(C)CCCc1cnn(C)c1`: 8.31%.

For the compound `Cc1cc(-c2cnc(NC3CC3)nc2-c2ccoc2C)on1`, the INHIBITION is on record as 58.1%. Next, `O=C(NCC(O)c1ccc(F)c(F)c1)c1cccnc1O` (centres undefined): 36.8%. Take `CCCc1nc(C(=O)N2CCCn3nc(CCC(=O)O)cc3C2)cs1`: the INHIBITION was -9.86%.

Regarding `CC(C)C(=O)N1CCN(Cc2ccccn2)CC2(CC(=O)N(C)C2)C1` (centres undefined), the INHIBITION is listed as 5.04%.

For `CS(=O)(=O)NCC1CCCN(C(=O)c2ccco2)C1` (centres undefined), the INHIBITION is given as -14.6%. Consider `CCOc1ccc(C(=O)N2CCCC2c2c(C)nn(C)c2OC)cn1` (centres undefined), for which the INHIBITION is reported as -105%. Next, `CCOCC(=O)NCC(Cc1cccc(F)c1)N1CCCCC1=O` (centres undefined): 54.1%; `Cc1ccc(S(=O)(=O)N2C[C@H]3C[C@H](NC(=O)c4ccn(C)n4)[C@H]3C2)cc1`: 38.7%.

`CC(Cc1ccco1)NC(=O)Nc1cnn(CC(N)=O)c1` (centres undefined): the INHIBITION is recorded as 0.0932%. In the case of `CCN(C)c1ncnc2c1CCN(C(=O)COC)CC2` it was -12.1%; in that of `CCS(=O)(=O)NC1CCc2c(ccc(=O)n2CC2CC2)C1` (centres undefined), 35.7%; in that of `CN(C)C(=O)N1CCN(C(=O)c2cccc(Cl)c2)CC2(CNC(=O)C2)C1` (centres undefined), 79.6%. Next, `COc1ccc(CN(CCC#N)CCN2CCOCC2)cc1OC`: 43.4%.

As for `O=C(NCCNc1ccccn1)Nc1cc(C(F)(F)F)c[nH]c1=O`, the INHIBITION stood at 7.4%. Next, `O=C(NCc1cncc2c1CCN(CC1CCOC1)C2)c1ccno1` (centres undefined): -0.813%. `Cc1cnn(CC2CCCN2Cc2cc(=O)n3ccccc3n2)c1` (centres undefined): the INHIBITION was 28.3%. Regarding `CCc1cnc2c(c1Nc1ccc(OC)cc1)c(=O)n(C)c(=O)n2C`, the INHIBITION amounted to -50.5%. Next, `Cn1cc(C2CCCN2C(=O)CCCOc2ccc(F)cc2)cn1` (centres undefined): 0.914%; `COCCCC1(C(=O)O)CCCN(C(=O)c2ccc(C(C)C)[nH]c2=O)C1` (centres undefined): 30.4%; `CC(C)c1noc(CS(=O)(=O)Cc2nc(C(C)C)no2)n1`: 34.2%. Turning to `CCC1=N[C@@]2(CC[C@@H]3CN(Cc4ccc(C)cc4)C[C@@H]32)C(=O)N1C`, the INHIBITION is 34.9%. Next, `O=C([C@H]1CCCO1)N1CC[C@H](O)[C@@H]1Cc1ccncc1`: 33.2%; `CC(=O)N(C)CC(=O)Nc1cnc(-n2ccnc2)nc1`: 41.2%. Turning to `CC(=O)N1Cc2cnc(C(C)(C)C)nc2C1`, the INHIBITION is given as 19.8%. In the case of `CC1CCN(c2ccc(C(=O)N3CCCC3c3ccc[nH]3)cn2)CC1` (centres undefined) it was 27%; in that of `CCc1nnc(Nc2cccc(C3CCN(c4cnccn4)CC3)n2)s1`, 36.4%; in that of `CC(=O)c1ccc(-n2ccc3nc(N4CCCC4)ncc3c2=O)cc1`, -82.2%. Next, `O=C1CC[C@H](C(=O)Nc2cnn(-c3ccccc3Br)c2)N1`: 30%; `COC(=O)CCCNC(=O)N1CCc2c([nH]c3ccc(Cl)cc23)C1`: -50%; `Cc1ncc2c(n1)CN(CC(=O)NCCOc1ccccc1)CC2`: -3.7%.

For `COc1ccc(OC)c(CNCc2ccnc(N3CCCCC3)c2)c1`, the INHIBITION is reported as 10.6%. In the case of `O=S(=O)(N1CCCCC1)N1CCc2nc(C3CCNCC3)ncc2C1` it was 22.2%. On to `Cc1cccc(N2CCOCC3(C2)CN(c2cccnc2)C(=O)CO3)n1` (centres undefined), for which the INHIBITION is given as 41.4%. In the case of `Cc1cc(CN(CC(N)=O)CC(C)C)on1` it was 43.2%; in that of `CCC1=NC(SCC(=O)c2ccc(C)cc2)c2cc(CC)sc2N1` (centres undefined), 39.1%; in that of `COC(=O)[C@H]1C[C@@H](O)CCN1S(=O)(=O)c1cc(C)c(Cl)cc1C`, 60.2%. Next, `CCOC(=O)C1(O)CCN(C(=O)Nc2ccc(CC)cc2)CC1`: -62.8%; `COc1ccc(C(=O)C2CCCN(CCCn3cccn3)C2)c(OC)c1` (centres undefined): 25.4%. Next, `Cc1nnc2ccc(N3CCC4(CCOC4)C3)nn12` (centres undefined): 9%; `O=C(NCc1ccncc1)Nc1cc(C(F)(F)F)c[nH]c1=O`: 11.083%; `CN1CCC(n2nc(Cc3cccc(Cl)c3)nc2Cn2cnnn2)CC1`: 15.7%. On to `CCc1ccc(C(C)NC(=O)CCc2nc(-c3nnc[nH]3)no2)cc1` (centres undefined), for which the INHIBITION came out at 38.8%. `Cc1cc(CNC(=O)CC2CCN(C(C)C)CC2)n(C)n1`: the INHIBITION came out at 60.8%. In the case of `CC(C)(C)C(=O)N1CCC2(COCc3cnc(N4CCOCC4)nc32)C1` (centres undefined) it was -18.2%; in that of `COc1ccc(Cl)cc1S(=O)(=O)N1C[C@H]2CC[C@@H](C1)N(C)C2=O`, 48.9%.

As for `CC(C)(C)c1ncc(CNc2ccccc2Cn2cncn2)s1`, the INHIBITION turned out to be 60.6%.

Take `CC(=O)Nc1ccc(CNCc2ccc(CS(C)(=O)=O)cc2)cc1`: the INHIBITION was found to be 38%. Regarding `Cn1ncc2c1C(COCC1CC1)CN(C(=O)c1ccoc1)C2` (centres undefined), the INHIBITION turned out to be 25.6%. In the case of `CCc1cnc(N2CC[C@H]3[C@@H]2CCC(=O)N3CC2CCOCC2)nc1` it was 51.2%. In the case of `O=S(=O)(c1cccnc1)N1C[C@@H]2COC[C@]2(COCC2CC2)C1` it was 65.1%; in that of `COc1ccc(-c2nnc(C(C)N3CCOCC3)o2)cc1` (centres undefined), 37.5%; in that of `CCOC(=O)N1CCN(CC(=O)Nc2ccc(F)cc2Cl)CC1`, 25.6%.

With `CC(C)Nc1nc(O)cc(C2CC(=O)N(C3CCCCC3)C2)n1` (centres undefined), the INHIBITION is on record as -23.245%. Next, `CN(Cc1cn2c(n1)CN(C1CCOCC1)CC2)Cc1ccco1`: 56.7%. Next, `COCCCNC(=O)Cc1cc(-c2ccc(Cl)cc2)on1`: 53.7%; `O=c1c(S(=O)(=O)N2CCCC2)cccn1Cc1c(F)cccc1Cl`: 7.92%; `CN1CC(=O)N(c2cccc(F)c2)CC12CCN(CCO)C2` (centres undefined): 21.8%.

With `O=C(Cn1cccn1)N(CCO)CCSc1ccc(Cl)cc1`, the INHIBITION is reported as 24.7%. Next, `c1cnc(N2CCO[C@H]3[C@H](OCCN4CCCC4)CC[C@@H]32)nc1`: 43.8%; `O=C(NC1CCC1)[C@@H]1CC[C@@H]2[C@@H](CCN2CCc2ccccc2)O1`: 42.1%.

On to `CCC(CC)C(=O)N1CCN(Cc2cc(-c3ccncc3)nn2C)CC1`, for which the INHIBITION amounted to -8.12%.

For `O=C1CCC2(CCC(NCc3ccc4c(c3)OCO4)CC2)N1` (centres undefined), the INHIBITION was determined as 30.9%. Next, `Cc1cc(C)nc(N2CCC(OCCN3CCCCC3)C2)n1` (centres undefined): 58.2%. Next, `Cc1nc(C)n(CC2CCCN2CC(=O)NCCc2ccccc2)n1` (centres undefined): 9.54%; `CN(C)c1nccnc1C1CCN(C2CCCCC2O)CC1` (centres undefined): 17.4%; `CCn1ccc(NC(=O)C2CCC(=O)N2Cc2ccc(C)o2)n1` (centres undefined): -20.8%. Consider `CCCN1CCC(c2cc(CCOc3ccc(C(F)(F)F)cc3)[nH]n2)C1` (centres undefined), for which the INHIBITION was found to be 58%.
